Laboratory results published in PubChem BioAssay (NCI).
The panel holds about 79,000 compounds, 15% with a hit somewhere; the sample as a whole holds those more often. Activity calls are given as the source filed them. No stated cut-off is given here; in the data, active means growth inhibition above about 70%; inactive means the rest.

Experiments:
[1] = NCI Yeast Anticancer Drug Screen. Data for the wt1 strain (AID 149);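 further: 0% = growth of vehicle-treated wt1 cultures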; conditions: S. cerevisiae wt1 strain (SPY 50644) growth inhibition, hits give high values
Method in brief: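 Yeast wt1 strain exposed to compounds; growth inhibition measured relative to vehicle-treated controls.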

[2] = NCI Yeast Anticancer Drug Screen. Data for the rad50EPP+ strain (AID 151);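 further: 0% = growth of vehicle-treated control cultures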; conditions: S. cerevisiae rad50 mutant strain, hits give high values
Method in brief: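 Vehicle-normalised growth inhibition; rad50EPP+ yeast strain, altered in DNA damage repair, compound-treated.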

[3] = NCI Yeast Anticancer Drug Screen. Data for the mgt1 strain (AID 153); conditions: S. cerevisiae mgt1 mutant growth inhibition, hits give high values
Method in brief: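 Vehicle-normalized growth inhibition is determined in mgt1 yeast, a strain selected for a defined alteration in DNA repair or cell cycle control.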

[4] = NCI Yeast Anticancer Drug Screen. Data for the rad50 strain (AID 155);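 further: 0% = growth of vehicle-only cultures of the same strain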; conditions: S. cerevisiae rad50 strain growth inhibition, hits give high values
Method in brief: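 Yeast carrying a defined DNA repair defect were exposed to test compounds, and growth was compared with vehicle-treated controls to give percent inhibition.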

[5] = NCI Yeast Anticancer Drug Screen. Data for the mec2-1 strain (AID 157); conditions: S. cerevisiae mec2-1 strain, hits give high values
Method in brief: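 Mutant yeast (mec2-1) grown with compound; growth inhibition relative to vehicle control reported.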

[6] = NCI Yeast Anticancer Drug Screen. Data for the rad14 strain (AID 159);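 further: 0% = growth of vehicle-treated control cultures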; conditions: S. cerevisiae rad14 strain growth inhibition, hits give high values
Method in brief: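 Yeast cells carrying a defined DNA-repair defect were exposed to compounds, and growth inhibition was calculated relative to vehicle-treated control cultures.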

[7] = NCI Yeast Anticancer Drug Screen. Data for the sgs1 mgt1 strain (AID 161);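 further: 0% = growth of cultures given vehicle only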; conditions: S. cerevisiae sgs1 mgt1 strain, hits give high values
Method in brief: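 Yeast cells carrying a defined DNA-repair defect were exposed to test compounds. Growth inhibition was measured relative to vehicle-treated controls.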

[8] = NCI Yeast Anticancer Drug Screen. Data for the CLN2oe strain (AID 163);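 further: 0% = growth of vehicle-only control cultures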; conditions: S. cerevisiae CLN2oe strain, hits give high values
Method in brief: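 Compounds are applied to yeast harbouring a defined cell-cycle control change; reduced growth compared with vehicle-treated controls gives the value.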

[9] = NCI Yeast Anticancer Drug Screen. Data for the cln2 rad14 strain (AID 165);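 further: 0% = growth equal to vehicle treated cultures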; conditions: S. cerevisiae cln2 rad14 strain, hits give high values
Method in brief: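 Readout is yeast growth inhibition versus vehicle-treated controls, using a strain with cln2 and rad14 alterations exposed to compound.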

[10] = NCI Yeast Anticancer Drug Screen. Data for the bub3 strain (AID 167); conditions: S. cerevisiae bub3 mutant strain, hits give high values
Method in brief: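 Compounds were applied to a genetically altered yeast strain carrying a cell-cycle control defect. Growth inhibition was scored against vehicle-treated controls.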

[11] = NCI Yeast Anticancer Drug Screen. Data for the wt2 strain (AID 169);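 further: 0% = growth of vehicle-treated yeast cultures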; conditions: S. cerevisiae wt2 strain growth inhibition, hits give high values
Method in brief: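 Against vehicle-treated controls, the growth of yeast exposed to each compound was compared, and the inhibition was recorded.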

[12] = NCI Yeast Anticancer Drug Screen. Data for the sgs1 strain (AID 173);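 further: 0% = growth of vehicle-only control cultures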; conditions: S. cerevisiae sgs1 mutant, hits give high values
Method in brief: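 Each compound was added to cultures of the altered yeast strain. Growth was recorded, and inhibition was derived by comparison with vehicle controls.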

[13] = NCI Yeast Anticancer Drug Screen. Data for the mlh1 rad18 strain (AID 175); conditions: S. cerevisiae mlh1 rad18 strain growth inhibition, hits give high values
Method in brief: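 Genetically defined yeast (DNA repair-deficient) exposed to compounds; growth inhibition determined relative to vehicle.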

[14] = NCI Yeast Anticancer Drug Screen. Data for the rad18 strain (AID 177); conditions: S. cerevisiae rad18 mutant growth inhibition, hits give high values
Method in brief: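 Vehicle-treated cultures served as the baseline for scoring compound-induced growth inhibition in DNA-repair-mutant yeast.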

[15] = at 5.0 µM (retest, dose inferred, filed as 0.5)
[16] = at 50.0 µM (retest, dose inferred, filed as 5.0)

Measured: growth inhibition

CCCCCCC(CCl)c1sc(-c2csc(CCNC(=O)OC(C)(C)C)n2)nc1C(=O)OC (stereo not drawn)
inactive: [1]; at 1.2 µM -1% | [1]; at 3.7 µM -4% | [1]; at 11.0 µM -5% | [1]; at 33.0 µM -5% | [1]; at 100.0 µM 30% | [2]; at 1.2 µM -1% | [2]; at 3.7 µM 1% | [2]; at 11.0 µM 2% | [2]; at 33.0 µM 4% | [2]; at 100.0 µM 19% | [3]; at 1.2 µM -1% | [3]; at 3.7 µM -3% | [3]; at 11.0 µM -6% | [3]; at 33.0 µM 2% | [4]; at 1.2 µM -1% | [4]; at 3.7 µM 1% | [4]; [15] -23% | [4]; at 11.0 µM 5% | [4]; at 33.0 µM 24% | [4]; [16] 11% | [4]; at 50.0 µM -2.85% | [5]; at 1.2 µM 0% | [5]; at 3.7 µM -3% | [5]; [15] -11% | [5]; at 11.0 µM 0% | [5]; at 33.0 µM 6% | [5]; [16] 39% | [5]; at 50.0 µM 30.1% | [6]; at 1.2 µM 0% | [6]; at 3.7 µM 1% | [6]; at 11.0 µM 6% | [6]; at 33.0 µM 23% | [7]; [15] 17% | [7]; [16] 27% | [7]; at 50.0 µM -13.5% | [8]; at 1.2 µM -3% | [8]; at 3.7 µM -2% | [8]; at 11.0 µM -9% | [8]; at 33.0 µM -10% | [8]; at 100.0 µM 66% | [9]; [15] 47% | [9]; [16] -2% | [9]; at 50.0 µM -42.5% | [10]; at 1.2 µM -1% | [10]; at 3.7 µM 0% | [10]; [15] -21% | [10]; at 11.0 µM 2% | [10]; at 33.0 µM 8% | [10]; [16] 47% | [10]; at 50.0 µM 9.85% | [11]; at 1.2 µM -3% | [11]; at 3.7 µM -5% | [11]; at 11.0 µM -5% | [11]; at 33.0 µM -6% | [12]; at 1.2 µM -2% | [12]; at 3.7 µM 0% | [12]; at 11.0 µM 1% | [12]; at 33.0 µM 14% | [13]; [15] -15% | [13]; at 50.0 µM 43.5% | [14]; at 1.2 µM -2% | [14]; at 3.7 µM 2% | [14]; at 11.0 µM 16% | [14]; at 33.0 µM 65%
active: [3]; at 100.0 µM 98% | [4]; at 100.0 µM 97% | [5]; at 100.0 µM 96% | [6]; at 100.0 µM 97% | [10]; at 100.0 µM 94% | [11]; at 100.0 µM 97% | [12]; at 100.0 µM 97% | [13]; [16] 88% | [14]; at 100.0 µM 96%
